High-throughput results from PubChem.
Many of the other results were omitted from the sample, so hits are more common in it than they were.
Tgondii IFNg – inhibitors of Toxoplasma gondii growth with IFN-gamma. 69,000 compounds, 3.8% hits. AID 1259416. activity change, negative = inhibition, % (concentration not given with the values). Toxoplasma gondii growth in IFN-gamma-treated host cells; active compounds read low; in the data active means activity change below about -70%, passing the limit was not always enough;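 further: host cells are HeLa cells infected with Toxoplasma gondii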
Active calls of the source: *; i = inactive.

SMILES	Tgondii IFNg
COc1ccccc1CN(CCN(C)C)C(=O)Cc1c(C)[nH]c(=O)[nH]c1=O	-12.0
COc1ccc(NC(=O)c2cc3cccnc3n(Cc3ccccc3)c2=O)cc1	235.5
COCC1CCC2(CCN(c3ncccn3)CC2)N1CC1CC1 (stereo not drawn)	38.6
COc1ccc(N2C(=O)NC(=O)C3(Cc4cccc(F)c4N4CCC(c5ccccc5)CC43)C2=O)cc1 (stereo not drawn)	-99.3*
C[C@]12CC[C@H](O)C[C@H]1CC[C@@H]1[C@@H]2CC[C@]2(C)[C@@H](C3=CC(=O)OC3)CC[C@]12O	-85.2*
CCOCC12CCCOC1CCN(Cc1c(C)noc1C)C2 (stereo not drawn)	74.1
Cc1ccc(CN2C[C@@H]3OCCN(c4ncccn4)[C@H]3C2)s1	-65.8
CC(=O)OCC1=C(C(=O)O)N2C(=O)[C@@H](NC(=O)CCCC(N)C(=O)O)C2SC1.[Zn] (stereo partly drawn)	26.9
O=C(O)CN1CC2CC1CN(Cc1ccoc1)C2 (stereo not drawn)	15.3
COC1COC2(CCN(Cc3cnn(C)c3)C2)C1 (stereo not drawn)	74.2
Oc1ccc2c3c1O[C@H]1c4[nH]c5c(c4C[C@@]4(O)[C@@H](C2)N(CC2CC2)CC[C@]314)C[C@@]1(O)[C@H]2Cc3ccc(O)c4c3[C@@]1(CCN2CC1CC1)[C@H]5O4	12.1
O=C(NCc1ccc(Cl)cc1)c1c(O)c2cccnc2n(Cc2ccccc2)c1=O	-98.3*
CN1CCC2(CCN(CCN)CC2)C1	-9.9
Cc1ccc(NC(=O)c2c(O)c3cccnc3n(Cc3ccccc3)c2=O)cc1	314.5
CC(NC(=O)c1cc2cccnc2n(Cc2ccccc2)c1=O)c1ccccc1 (stereo not drawn)	-90.7*
C[C@]12CC[C@H](O)C[C@H]1CC[C@@H]1[C@@H]2C[C@@H](O)[C@]2(C)[C@@H](C3=CC(=O)OC3)CC[C@]12O	-86.6*
Cc1ccc(C)c(NC(=O)c2cc3cccnc3n(Cc3ccccc3)c2=O)c1	-0.6
O=C(Nc1cccc(F)c1)c1c(O)c2cccnc2n(Cc2ccccc2)c1=O	107.0
O=C(NCc1ccco1)c1cc2cccnc2n(Cc2ccccc2)c1=O	-44.7
CCCn1c(C)c(C(=O)c2cccc3ccccc23)c2ccccc21	32.5
c1ccc2c(c1)[nH]c1cnccc12	29.1
C=CCN1CCN(c2ncc(F)cn2)Cc2ccc(C)nc21	37.3
COc1cc2c3cc1Oc1cc(ccc1O)C[C@@H]1c4c(cc(OC)c(O)c4Oc4ccc(cc4)C[C@H]3N(C)CC2)CCN1C	-94.2*
CC(C)N1CCO[C@H]2CN(C(=O)c3ccccn3)C[C@@H]21	52.5
O=C(NCCc1ccccc1)c1cc2cccnc2n(Cc2ccccc2)c1=O	28.8
SMILES	Tgondii IFNg
CN(C)[C@@H]1CN(C(=O)Cc2ccsc2)[C@H]2COC[C@@H]12	32.5
O=C(Nc1ccc(Cl)cc1)c1c(O)c2cccnc2n(Cc2ccccc2)c1=O	44.3
O=C(O)COc1ccc(Cl)cc1Cl	16.1
Cc1ccc(CN2CC[C@H]3[C@@H]2CCN3C(=O)Cc2cccc(F)c2)o1	-5.0
O=C(Nc1ccc(F)c(Cl)c1)c1cc2cccnc2n(Cc2ccccc2F)c1=O	1.5
CN1C2CCC1CC(OC(=O)CNC1CCCCC1)C2 (stereo not drawn)	-4.8
COc1ccccc1CCC(=O)N1C2CCC1c1cn(C)nc1C2 (stereo not drawn)	3.3
COc1ccc(NC(=O)c2cc3cccnc3n(Cc3ccc(Cl)cc3)c2=O)cc1	i
Cc1nc2c(c(=O)[nH]1)C(c1ccc(Cl)cc1)c1c(c3ccccc3oc1=O)O2 (stereo not drawn)	-24.7
CC12CCC3C4CCCC=C4CCC3C1CCC2O (stereo not drawn)	-58.9
c1cnc(OCC2CCC3C2OCCN3Cc2ccco2)nc1 (stereo not drawn)	25.2
C[C@]12[C@H](O)CC3C(CC[C@@H]4C[C@@H](O)CC[C@]34C)[C@@]1(O)CC[C@@H]2C1=CC(=O)OC1 (stereo partly drawn)	-79.4*
COc1ccc(C2=NCC(=O)N(Cc3nc(-c4ccccc4)oc3C)c3sccc32)cc1	-95.2*
CN1CCO[C@H]2CCN(C(=O)C3CC=CC3)C[C@H]21	201.8
O=C(Nc1ccncc1)C(=O)c1cn(Cc2ccc(Cl)cc2)c2ccccc12	-78.2*
C=CCOC[C@@H]1CC[C@H]2[C@H](CCN2CC2CC2)O1	8.7
c1cncc(CN2CCCC23CCCC3)c1	-0.9
CN1C(=O)CN=C(c2ccccc2)c2cc(Cl)ccc21	-1.8
COc1ccc(C)cc1NC(=O)c1c(O)c2cccnc2n(Cc2ccccc2)c1=O	45.3
CC(=O)O[C@H]1C[C@H](O[C@H]2[C@@H](O)C[C@H](O[C@H]3[C@@H](O)C[C@H](O[C@H]4CC[C@@]5(C)C(CCC6C5C[C@@H](O)[C@]5(C)[C@@H](C7=CC(=O)OC7)CC[C@]65O)C4)O[C@@H]3C)O[C@@H]2C)O[C@H](C)[C@H]1O[C@@H]1O[C@H](CO)[C@@H](O)[C@H](O)[C@H]1O (stereo partly drawn)	-73.3*
O=C(Nc1ccccc1F)c1c(O)c2cccnc2n(Cc2ccccc2)c1=O	41.6
O=C(Nc1ccc(F)cc1F)c1cc2cccnc2n(Cc2ccc(Cl)cc2)c1=O	94.5
Cc1ccccc1NC(=O)c1cc2cccnc2n(Cc2ccccc2)c1=O	41.7
Cc1ccc(N2CCC3(CC2)C(=O)N(C)CCN3C)nn1	142.8
CC(CCc1ccccc1)NC(=O)c1cc2cccnc2n(Cc2ccccc2)c1=O (stereo not drawn)	-28.9
SMILES	Tgondii IFNg
Cc1ccccc1NC(=O)c1c(O)c2cccnc2n(Cc2ccccc2)c1=O	83.9
Cc1ccc(NC(=O)c2c(O)c3cccnc3n(Cc3ccccc3)c2=O)c(C)c1	45.1
CC(C)N1CCOCC2(CN(C(=O)c3ccnnc3)CCO2)C1 (stereo not drawn)	1.0
O=c1[nH]c2ccc(Cl)cc2c(N[C@@H]2CN3CCC2CC3)c1-c1nc2ccccc2[nH]1	-75.7*
COc1ccccc1CCNC(=O)c1cc2cccnc2n(Cc2ccc(F)cc2)c1=O	-45.3
CCOC(C(=O)OCCCN1CCCCCC1)(c1ccccc1)c1ccccc1	-79.7*
CCc1ccccc1NC(=O)c1c(O)c2cccnc2n(Cc2ccccc2)c1=O	-88.4*
CCN(CC)c1ccc(C2NCCc3[nH]cnc32)c(O)c1 (stereo not drawn)	6.8
FC1(F)CCN(Cc2cccs2)CC12CCN(c1ncccn1)C2 (stereo not drawn)	-1.5
CC(C)NC(=O)CNC(C)Cn1cncn1 (stereo not drawn)	7.1
O=C(NC1CCCCCC1)c1cc2cccnc2n(Cc2ccc(Cl)cc2)c1=O	-9.2
CCOc1ccccc1NC(=O)c1cc2cccnc2n(Cc2ccc(F)cc2)c1=O	4.9
COc1ncccc1CN1C[C@H]2COC[C@@]2(C(=O)N(C)C)C1	3.0
CN1CCc2c(CNC(=O)c3nccn3C)cncc2C1	-6.3
CN1CCN(C)C2(CCN(c3cc(NCCO)ncn3)CC2)C1	6.4
CC(C)N(C)C(=O)C1CCC2(CCNCC2)O1 (stereo not drawn)	-1.5
Cc1cc(Cl)ccc1OCC(=O)O	10.3
CCOC1C2CCC1N(Cc1cnn(C)c1)C2 (stereo not drawn)	43.1
CC(C)N1CCO[C@@H]2CN(Cc3nccs3)C[C@@H]21	5.3
